Assay results: PubChem BioAssay
Values without a mark were called inactive. How the calls were made is not given here.

These molecules were tested against Pantothenate synthetase (Mycobacterium tuberculosis (strain ATCC 25618 / H37Rv)) (UniProt P9WIL5) (assay: Coupled enzyme confirmation of inhibitors against recombinant Mtb PanC (AID 375;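 further: 0% = full reaction with vehicle and 100% = no enzyme background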)). Settings: coupled enzyme assay; at 10 µM, stronger effect = higher value.
Sequence of Pantothenate synthetase (Mycobacterium tuberculosis (strain ATCC 25618 / H37Rv)) (P9WIL5 whole entry, looked up): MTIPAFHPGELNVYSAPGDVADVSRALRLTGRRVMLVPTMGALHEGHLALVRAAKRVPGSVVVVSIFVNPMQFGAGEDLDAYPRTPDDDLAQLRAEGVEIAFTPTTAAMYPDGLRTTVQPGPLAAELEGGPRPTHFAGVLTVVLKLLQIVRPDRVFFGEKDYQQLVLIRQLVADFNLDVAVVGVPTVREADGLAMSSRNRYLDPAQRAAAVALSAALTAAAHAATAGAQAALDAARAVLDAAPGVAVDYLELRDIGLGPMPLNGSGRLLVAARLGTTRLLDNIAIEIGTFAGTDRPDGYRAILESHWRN

| Structure (SMILES) | inhibition |
| --- | --- |
| COc1cc2c(cc1OC)C(/C(C#N)=N\O)=NC(C)(C)C2 | 2% |
| O=C(Nc1ccc2c(c1)OCO2)OCc1ccccc1 | 0% |
| CCOC(=O)COc1ccc(S(=O)(=O)Nc2ccc3c(c2)OCO3)cc1 | 2% |
| OC(CNCC1COc2ccccc2O1)COCc1cccs1 (stereo not given) | 0% |
| O=C(CN1C(=O)CCSc2ccccc21)Nc1ccc2c(c1)OCO2 | 2% |
| CCSc1nnc(NC(=O)c2csc(C)c2)s1 | 1% |
| CN1CCC(=C2c3ccccc3CC(=O)c3sccc32)CC1 | 2% |
| CC(C)(C)n1ncc2c(=O)n(CC(=O)c3ccccc3)cnc21 | 0% |
| CS(=O)(=O)N(CC(=O)N1CCCCCC1)c1ccccc1 | 8% |
| CCOC(=O)c1ccccc1NC(=O)c1ccc(NS(C)(=O)=O)cc1 | 0% |
| O=C(NCCCN1CCN(CCCNC(=O)c2ccc(F)cc2)CC1)c1ccc(F)cc1 | 0% |
| NC(=O)c1ccccc1NC(=O)CN1CCOCC1 | 6% |
| O=c1oc2ccccc2c(N2CCCCC2)c1CN1CCCCC1 | 0% |
| Cc1cccc(C2CC(c3ccc(Cl)cc3)Nc3nc(N)nn32)c1 (stereo not given) | 0% |
| CCOC(=O)C1CCCN(C(=O)Cc2ccc(OC)c(OC)c2)C1 (stereo not given) | 0% |
| CCOC(=O)CSC1=C(C#N)C(c2ccc(C)o2)CC(=O)N1 (stereo not given) | 0% |
| CCc1nn(CC(=O)N2CCN(Cc3ccc4c(c3)OCO4)CC2)c(=O)c2cc3occc3n12 | 5% |
| CCc1nnc(NC(=O)c2ccc(-c3cccc(C(F)(F)F)c3)o2)s1 | 0% |
| CCn1c(CSc2nc(C)cc(C)n2)nnc1SCC(=O)Nc1ccccc1 | 5% |
| COC(=O)c1sccc1NC(=O)c1ccncc1 | 6% |

| Structure (SMILES) | inhibition |
| --- | --- |
| CCOC(=O)c1nc2sc3c(c2c(=O)[nH]1)CCCC3 | 0% |
| O=c1oc2ccccc2c(O)c1CN1CCCCC1 | 0% |
| C=CC(O)(C#CCN(CC)CC)c1ccccc1 (stereo not given) | 3% |
| COc1ccccc1N1CCN(S(=O)(=O)CC23CCC(CC2=O)C3(C)C)CC1 (stereo not given) | 1% |
| C/C(N)=C(/C#N)C(=O)CSc1nnc(Nc2c(C)cccc2C)s1 | 9% |
| Cc1nc2ccccn2c(=O)c1CCN1CCC(C(=O)c2ccc(F)cc2)CC1 | 0% |
| CCCCCCNC(=O)Cc1c(O)c2ccccc2[nH]c1=O | 5% |
| Cc1c(NC(=O)C(C)OC(=O)COc2cccc3c2OC(C)(C)C3)c(=O)n(-c2ccccc2)n1C (stereo not given) | 5% |
| COc1ccc2[nH]c(=O)c(CN(CC3CCCO3)C(=O)Nc3ccc(F)cc3)cc2c1 (stereo not given) | 0% |
| O=C(NC1CCCCCC1)c1c(F)c(F)c(F)c(F)c1F | 4% |
| CCn1c(SCC(=O)c2ccc(Cl)cc2)nnc1-c1ccoc1C | 0% |
| COc1ccccc1N1CCN(C(=O)CN(Cc2ccc(Cl)cc2)S(C)(=O)=O)CC1 | 3% |
| CSc1ccc(-c2cc(=O)c3ccccc3o2)cc1 | 5% |
| O=C(Nc1ccc2snnc2c1)N1CCN(c2ccccc2)CC1 | 0% |
| COc1ccc(S(=O)(=O)NCC(c2cccnc2)N2CCN(C)CC2)cc1C (stereo not given) | 0% |
| CCOC(=O)C1=C(CS(=O)(=O)c2ccc(F)c(C)c2)NC(=O)NC1c1ccc(O)c(O)c1 (stereo not given) | 7% |
| Cn1c(Cl)cnc1C1CC(=O)c2cc(Cl)ccc2O1 (stereo not given) | 7% |
| CC(=O)C1=C(NC(=O)c2ccccc2F)C[C@@H]2[C@H]1C2(C)C | 0% |
| COc1ccc(-c2nc(CCNC(=O)c3ccco3)cs2)cc1OC | 5% |
| CC1(C)NC(=O)N(CC(O)COc2ccc(-c3ccccc3)cc2)C1=O (stereo not given) | 0% |
